TRPV1 ag: HTS Assay for Compounds that Act as Agonists of the Vanilloid Receptor 1. TRPV1-expressing cells, Fluo-8 calcium influx, agonist mode. activation, % at 8.33 µM. AID 540275, 2011. 320,000 compounds, 0.19% hits. Transient receptor potential cation channel subfamily V member 1 (Homo sapiens), Q8NER1; in the data active means activation above about 80%; inconclusive means between about 30% and that limit; further: 0% is about no effect
Target sequence (Q8NER1 whole entry, looked up): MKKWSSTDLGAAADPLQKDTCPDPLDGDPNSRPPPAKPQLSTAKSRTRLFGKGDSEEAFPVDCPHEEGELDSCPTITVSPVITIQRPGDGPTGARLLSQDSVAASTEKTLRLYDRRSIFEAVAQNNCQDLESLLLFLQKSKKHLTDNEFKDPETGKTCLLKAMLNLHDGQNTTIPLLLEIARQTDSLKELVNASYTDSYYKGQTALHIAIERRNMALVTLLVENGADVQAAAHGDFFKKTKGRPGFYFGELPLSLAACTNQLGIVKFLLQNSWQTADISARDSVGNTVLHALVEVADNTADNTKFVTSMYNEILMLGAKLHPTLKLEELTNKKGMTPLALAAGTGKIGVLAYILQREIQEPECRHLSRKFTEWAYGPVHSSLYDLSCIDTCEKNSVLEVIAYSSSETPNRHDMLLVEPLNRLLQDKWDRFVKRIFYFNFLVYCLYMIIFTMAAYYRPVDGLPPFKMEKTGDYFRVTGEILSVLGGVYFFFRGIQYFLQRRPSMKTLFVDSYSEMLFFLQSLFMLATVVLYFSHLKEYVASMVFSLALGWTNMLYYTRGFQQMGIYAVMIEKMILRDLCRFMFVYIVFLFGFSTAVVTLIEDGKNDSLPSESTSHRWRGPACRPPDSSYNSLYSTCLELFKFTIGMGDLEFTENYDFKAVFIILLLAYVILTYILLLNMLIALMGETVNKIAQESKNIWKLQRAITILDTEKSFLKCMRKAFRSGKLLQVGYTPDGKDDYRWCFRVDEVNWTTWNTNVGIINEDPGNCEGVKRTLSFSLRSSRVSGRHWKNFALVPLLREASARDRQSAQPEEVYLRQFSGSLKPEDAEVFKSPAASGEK
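Cells expressing TRPV1 were dye-loaded with Fluo-8 and read kinetically: 10 s baseline, 3 min after compound (agonist portion), then 2 min after EC20 capsaicin (allosteric enhancer portion). Calcium-bound dye fluorescence at 480/520 nm.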
TRPV1 potentiator: HTS Assay for Compounds that Act as Potentiators of the Vanilloid Receptor 1; Transient receptor potential cation channel subfamily V member 1 (Homo sapiens), Q8NER1; TRPV1-expressing cells, Fluo-8 calcium influx, capsaicin EC20 potentiation; potentiation, % at 8.33 µM; 320,000 compounds, 0.02% hits; AID 540277, 2011; in the data active means potentiation above about 80%; inconclusive means between about 30% and that limit; further: 0% is about no effect
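TRPV1-expressing cells were cultured overnight at 35.5C and loaded with Fluo-8 calcium dye for 40 to 90 min at room temperature. After a 10 s baseline, compound was added and calcium influx was read kinetically for 3 min (ex 480/em 520 nm).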
IMPase Li cell: qHTS Assay for Identifying the Cell-Membrane Permeable IMPase Inhibitors: Potentiation with Lithium | CHO-M1 cells, IP1 TR-FRET (IP-One), carbachol + lithium | Potency, µM (highest dose often 59.4 µM), without a hit: at the top dose activity, negative = IMPase inhibition, hits mostly inhibitors | 210,000 compounds, 0.35% hits;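 further: IP1 builds up when IMPase is blocked and the TR-FRET signal falls; potency means the concentration at half of the fitted maximal effect; plate controls were basal vehicle for no effect and high inhibitor control for full effect; nearly all actives have a fitted effect of over 50% in size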
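CHO cells stably expressing M1 receptor (2000/well, cultured 16–30 h) treated 30 min at 37C with compound plus low lithium. Cytosolic IP1 by TR-FRET (665/620 ratio and 620 channel) after 10 min lysis; AC50 by Hill fit.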
AT treatment: qHTS Assay for Identifying a Potential Treatment of Ataxia-Telangiectasia | F2112 A-T fibroblasts, KAP-1 phosphorylation AlphaLISA; neocarzinostatin DNA damage 30 min before lysis | 320,000 compounds, 0.19% hits | Potency, µM (highest dose often 57.5 µM), without a hit: top-dose activation, actives largely listed as activators; further: potency means the concentration at half of the fitted maximal effect; % of control where 0% means no effect; nearly all actives have a fitted effect of over 45% in size
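ATM-like activity read as KAP-1 phosphorylation via AlphaLISA donor/acceptor antibody pairs after lysis and 6 hr at 25C. Cells were ATM-null patient fibroblasts (F2112, hTERT), dosed 60 min, then exposed to the DSB inducer NCS for 30 min.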
* = called active by the depositor; ? = inconclusive; · = no result given; [ ] = another dose, or the depositor's remark. This is a sample that favours compounds with a hit; in the whole collection about 0.55% have one here. Unless noted, the call rests on the fitted dose curve; in most records, active means well fitted curve in the direction sought with a large enough effect; inconclusive means small, poorly fitted or top-dose-only effect, or another doubt; inactive means no such curve, though single readings can be large; an effect the other way counts as inactive or inconclusive.

SMILES | TRPV1 ag | TRPV1 potentiator | IMPase Li cell | AT treatment
CC(C)C1CC(CCN)(c2ccccc2)CCO1 (centres undefined) | 4 | -5 | · | 2.8µM*
C[C@H]1Cc2c(COc3ccccc3)nc3c(c2CO1)CN(C(=O)C1CC1)CC3 | · | · | 11% | ·
COC(=O)c1ccc2c(=O)n3c(nc2c1)SCC(c1ccccc1)=N3 | · | · | 10µM* | 22%
CCC(=O)Nc1ccc(-c2csc(C)n2)cc1 | 0 | -1 | 4% | 7%
CCC(C)Sc1ccc(-c2nc3ccc(Cl)cn3c2NCc2ccccc2)cc1 (centres undefined) | · | · | · | 4%
O=C(c1cc(-c2ccc(Cl)c(Cl)c2)on1)N1CCOCC1 | 80* | 4 | · | -6%
CCOC(=O)[C@H]1[C@H]2COc3ccccc3[C@@H]2N2C(=O)c3cc(F)ccc3NC(=O)[C@@]12C | ? | 10 | · | 19%
CCCCNc1nc2c(S(=O)(=O)c3ccccc3)nnn2c2ccccc12 | 1 | 3 | 8.9µM* | -2%
O=c1oc2ccc3ccccc3c2cc1-c1nnc(-c2ccccc2)o1 | 12 | -6 | -11%[38.3 µM] | 7%
Cn1c(SC(C(=O)Nc2ccc(F)cc2)c2ccccc2)nc2ccccc21 (centres undefined) | 85* | -4 | 10% | 7%
COc1ccccc1NC(=O)c1sc(NC(=O)c2ccco2)c(C#N)c1C | 1 | 1 | 26%[38.3 µM] | 2%
Cc1ccc(C2=C(Cl)C(=O)C(c3ccc(C)cc3)=C(Cl)C2=O)cc1 | · | · | -2% | ·
Cc1ccco1 | · | · | -3% | ·
CCOc1ccccc1-c1ccc(C(=O)O)o1 | · | · | -15% | ·
COc1ccc(C2C(C(=O)c3ccco3)=C(O)C(=O)N2Cc2cccnc2)cc1OC (centres undefined) | 1 | -7 | -18%[38.3 µM] | -4%
COc1cccc(C2C(C(=O)c3cc4cccc(OC)c4o3)=C(O)C(=O)N2c2cc(C)on2)c1OC (centres undefined) | -1 | 11 | 10µM* | -8%
CCCn1c2c(c(=N)c3c1CCC3)CCC2 | -3 | 4 | · | 2.5µM*
O=C(O)CCc1ccc(-c2ccc(Br)cc2)o1 | 6 | -7 | 8.9µM* | 5%
O=C(O)CCCN1C(=O)/C(=C/C=C/c2ccco2)SC1=S | 0 | 8 | · | 4µM*
CCNc1ncc2nc(-c3cccs3)c(=O)n(Cc3cccc(OC)c3)c2n1 | · | · | 2µM* | ·
CC(C)(C)c1ccc2c(c1)OC(C(=O)N/N=C\c1ccncc1)CO2 (centres undefined) | 109* | -5 | · | -4%
CC(C)n1c2ccccc2c2nc3ccccc3nc21 | 2 | -19 | 23%[38.3 µM] | 35µM*
CN(C)c1ccc(NC(=O)c2cccc([N+](=O)[O-])c2)c2ccccc12 | 83* | -12 | · | -5%
Oc1ccc(Nc2ncnc3c2oc2ccccc23)cc1 | ? | -3 | · | 3%
COc1cc(O)c2c(c1)OC(c1ccc(O)cc1)CC2=O (centres undefined) | 2 | 27 | -1% | 40µM*
SMILES | TRPV1 ag | TRPV1 potentiator | IMPase Li cell | AT treatment
Oc1cccc(/C=N/Nc2cc(N3CCOCC3)nc(N3CCOCC3)n2)c1 | 93* | -29 | 19% | 4%
COc1ccc(CNC(=O)CN2CCN(c3cccc(C)c3C)CC2)cc1 | 80* | -5 | · | 14%
C[N+](C)(C)c1nc(N)nc2c1ncn2[C@H]1O[C@@H](CO)[C@@H](O)[C@H]1O | · | · | 6% | ·
CN(C)S(=O)(=O)NCCNC(=O)c1cc(OCC(F)(F)F)ccc1OCC(F)(F)F | 1 | -2 | ? | 3%
C[N@+]1(CCC(=O)c2ccccc2)CC[C@H]2CC[C@H](C2)C1 | · | · | -4% | ·
CC1Cc2cc(/C(O)=C3/C(=O)C(=O)N(CCCn4ccnc4)C3c3cccnc3)ccc2O1 (centres undefined) | -5 | 4 | 11µM* | 4%
CN(CC(=O)O)Cc1c[nH]c2ccccc12 | · | · | -6% | ·
COC(=O)c1ccccc1-c1c2ccc(=N)cc-2oc2cc(N)ccc12 | 123* | -5 | · | ?
O=C(C1=C(O)C(=O)N(CCN2CCOCC2)C1c1cccnc1)c1cc2ccccc2o1 (centres undefined) | 1 | 9 | 10µM* | 0%
CC(=O)Nc1ccc(-c2cc(-c3ccccc3)nc(-c3ccccc3)n2)cc1 | -3 | -11 | 8.9µM* | -2%
O=C(NCc1nc2ccccc2[nH]1)C1=C[C@H](c2ccc3c(c2)OCO3)C[C@H](OCCCCO)O1 | 8 | -13 | 1% | ·
CCc1ccc(NC(=O)c2cc(C(C)C)on2)cc1 | 82* | -17 | 14%[38.3 µM] | 18%
CCCOc1ccc(/C=C/C(=O)N2CCOCC2)cc1 | 89* | -8 | · | 0%
Cc1cccc(NC(=S)NC(=O)Cc2ccccc2)c1C | ? | 8 | · | -7%
O=c1nc(N/N=C/c2c[nH]c3ccccc23)cn[nH]1 | 0 | -8 | · | 0%
NNC(=O)[C@@H](O)[C@H](O)[C@H](O)CO | · | · | 5% | ·
CCOc1ccc(/C(O)=C2\C(=O)C(=O)N(c3cc(C)on3)C2c2ccccc2OC)cc1 (centres undefined) | -3 | -7 | 5µM* | ·
CCOc1ccc2cc(C#N)c(SCC(=O)N3CCOCC3)nc2c1 | -4 | 5 | 2.8µM* | 12%
CC(CC(=O)O)(CC(=O)O)c1ccccc1 | · | · | 5% | ·
C[C@H](C(=O)c1ccccc1)C(c1ccccc1)N1CCOCC1 (some centres undefined) | · | · | 5% | ·
Cc1cccc(C)c1NC(=O)CSc1nc(C2CC2)nc2ccccc12 | 1 | -19 | · | 11%
COCCn1c(=O)c(-c2cn(C)c3ccccc23)nc2cnc(Oc3ccccc3)nc21 | · | · | 5% | ·
CN(CC(=O)O)CC(=O)O | · | · | 6% | ·
O=C(Nc1cccc2cccnc12)c1ccc(Br)cc1 | 14 | 12 | · | ·
CC(C)Oc1ccc(/C(O)=C2/C(=O)C(=O)N(CCN3CCOCC3)C2c2ccccc2)cc1 (centres undefined) | 1 | -3 | 5µM* | -1%
SMILES | TRPV1 ag | TRPV1 potentiator | IMPase Li cell | AT treatment
Cc1ccccc1C | · | · | 15% | ·
CCOc1ccc(/C=C/c2nc(C#N)c(NCCCOC)o2)cc1 | 15 | -6 | · | 9%
COc1ccc(CNC(=O)CSc2nc(-c3ccccc3)cc(-c3cccs3)c2C#N)cc1 | 0 | 9 | -3%[38.3 µM] | -4%
COc1ccc(N2CC(O)=C(c3nc4ccccc4s3)C2=N)cc1 | 14 | -14 | 14µM* | 0%
N#Cc1cc(Cl)c(N2CCOCC2)cc1C#N | -2 | -7 | 6%[38.3 µM] | -5%
CC1CCN(CCCCOc2ccc(Cl)cc2)CC1 | 1 | ? | · | 5%
Cc1ccc(C)c(/C(O)=C2\C(=O)C(=O)N(Cc3cccnc3)C2c2cccnc2)c1 (centres undefined) | -6 | -8 | 7.1µM* | 8%
Cc1nc2ccc3nc(NC(=O)c4ccc5c(c4)OCCO5)sc3c2s1 | -4 | 17 | ? | 25µM*
COc1ccc(-c2cc3nc4n(c(=O)c3s2)CCC4)cc1 | 13 | -10 | -6%[38.3 µM] | -1%
CC(=O)Nc1ccc(NS(=O)(=O)c2c(Cl)cccc2Cl)cc1 | -5 | 14 | · | 40µM*
Cn1cc(Cl)c(-c2n[nH]c(=S)n2-c2ccc(F)cc2)n1 | -2 | 0 | ? | -1%

Assay outcomes from PubChem BioAssay.
